Where a name gives a salt, the structure may show the parent alone. Values without a mark were called inactive.
Tests used:
[1] = system: Plasmodium falciparum NF54/iGP1_RE9H ulg8 stage V gametocytes; assay: gametocyte viability (luciferase signal relative to DMSO control) (% of DMSO control); higher = less gametocytocidal activity, active = 50 or less; details: exposure time: 72 h
Experimental: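 Synchronous P. falciparum NF54/iGP1_RE9H ulg8 mature stage V gametocytes (day 12) were exposed to Cayman Epigenetics Screening Library compounds at 10 µM or 1 µM for 72 h at 37 °C. Viability was read as RE9H luciferase bioluminescence, normalised to DMSO plate controls (100%); 50 µM methylene blue was the positive control.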

[2] = system: Plasmodium falciparum NF54/iGP1_RE9H ulg8 stage V gametocytes; assay: gametocyte viability (luciferase signal relative to DMSO control) (% of DMSO control); higher = less gametocytocidal activity, active = 50 or less; details: exposure time: 72 h; remark: listed apart in the source
In short: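 In 96-well plates holding nanolitre spots of compound (10 mM DMSO stocks), NF54/iGP1_RE9Hulg8 stage V gametocytes from day 12 were added at ~2.5% gametocytemia and 3% hematocrit in medium with 0.5% Albumax II, giving single wells at 10 µM or 1 µM. Incubation lasted 72 h at 37 °C. Each 90 µl sample then received 10 µl D-luciferin (30 mg/ml) before luminescence reading on an IVIS Lumina II, and viability was normalized to the mean of DMSO vehicle wells on the same plate.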

Structure (SMILES)	gametocyte viability ([1]; concentration: 1 µM)	gametocyte viability ([1]; concentration: 10 µM)	gametocyte viability ([2]; concentration: 1 µM)	gametocyte viability ([2]; concentration: 10 µM)
Nc1c(S(=O)(=O)c2ccccc2)c2nc3ccccc3nc2n1-c1ccc(F)cc1	66.8	56.6		
O=C(O)CC[C@H](O)C(=O)O [L-α-Hydroxyglutaric Acid (sodium salt)]	92.7	86.7		
CC(=O)OCC1OC(n2cnc(N)nc2=O)C(OC(C)=O)C1OC(C)=O (stereo not given) [2',3',5'-triacetyl-5-Azacytidine]	87.3	85.8		
CN(C)Cc1ccc(S(=O)(=O)n2ccc(/C=C/C(=O)NO)c2)cc1 [Resminostat (hydrochloride)]	94.8	77.8		
CC(C(=O)Nc1cccc(/N=C/c2c(O)ccc3ccccc23)c1)c1ccccc1 (stereo not given) [Salermide]	88.8	88.4		
CCCCc1nc2cc(/C=C/C(=O)NO)ccc2n1CCN(CC)CC	76.9	62.4		
O=C(Nc1cccc(Br)c1)c1cccc(S(=O)(=O)N2CCCCCC2)c1	85.8	69.8		
CCCCCCCCOC(=O)C(O)CCC(=O)O (stereo not drawn) [Octyl-α-hydroxyglutarate]	92.4	95.4		
O=C(CCCCCCSc1ccc2ccccc2c1)NO	84.8	84.6		
COc1ccc(S(=O)(=O)ON=C2C=C(C)C(=O)C(C)=C2)cc1	87.3	43.2 (active)		
COc1cc2c(cc1-c1c(C)noc1C)ncc1[nH]c(=O)n([C@H](C)c3ccccn3)c12	91.5	97.8		
O=C(/C=C/C#Cc1cccc(NS(=O)(=O)c2ccccc2)c1)NO [Oxamflatin]	101	168		
COc1ccc(CCc2nc3cc(-c4c(C)noc4C)ccc3n2C[C@H](C)N2CCOCC2)cc1Cl	78.4	68.6		
COC(=O)c1ccc(N2CCN(C)CC2)c(NC(=O)c2cccc(OC)c2)c1	85.8	82.1		
CN(C)Cc1c(C(=O)NCCOc2ccc(C(=O)NO)cc2)oc2ccccc12	65.8	59		
COc1cc2c(cc1OCCCN1CCCC1)N=C(N)C21CCC1	89.9	93.7		
CC(C)Oc1ccc(-c2c[nH]cc2CN(C)CCN)cc1 [MS023 (hydrochloride)]	64.4	30.3 (active)		
Nc1ccccc1NC(=O)c1cnccn1	96.3	89.4		
O=C(O)c1ccnc(C(=O)O)c1 [2,4-Pyridinedicarboxylic Acid (hydrate)]	90.8	90.6		
N[C@H]1C[C@@H]1c1ccc(-c2cccc(O)c2)cc1	92.2	79.4		
O=C(Cc1ccccc1)Nc1ccc2oc(-c3ccc(Cl)cc3Cl)nc2c1	80.3	51.9		
CN=C(NC)NCCCNCCCNCCCNC(=NC)NC [Lysine-specific Demethylase Inhibitor (1C) (hydrochloride)]	85.5	81.1		

Structure (SMILES)	gametocyte viability ([1]; concentration: 1 µM)	gametocyte viability ([1]; concentration: 10 µM)	gametocyte viability ([2]; concentration: 1 µM)	gametocyte viability ([2]; concentration: 10 µM)
CN(C)c1ccc(C(=O)NCCCCCC(=O)NO)cc1	76.2	52		
Clc1cc2c(NC3CCCC3)nnc(-c3ccncc3)c2cc1Cl	83.9	71.7		
COc1cc2nc(N3CCCN(C)CC3)nc(NC3CCN(Cc4ccccc4)CC3)c2cc1OC	71	23.3 (active)		
O=c1[nH]c(=S)[nH]c(-c2ccccc2)c1Cc1c(O)ccc2ccccc12 [SIRT1/2 Inhibitor IV]	84.7	87.5		
COc1cc2c(NC3CCN(CC4CCCCC4)CC3)nc(N3CCCN(C(C)C)CC3)nc2cc1OCCCN1CCCCC1	60.9	14.7 (active)		
CN(C)c1ccc(C(=O)NCCCCCCC(=O)NO)cc1	83.7	50.5		
NC(=O)[C@H](CCCN=C(N)CCl)NC(=O)c1ccccc1 [Cl-Amidine (hydrochloride)]	104	98.5		
C#Cc1cccc(Nc2ncnc3cc(OC)c(OC)cc23)c1			103	96.4
CC1(COc2ccc3c(c2)ncn3-c2ccc3cccc(N4CCC(N)CC4)c3n2)COC1			125	112
O=C1Cc2c([nH]c3ccc(Br)cc23)-c2ccccc2N1 [Kenpaullone]			62.2	16.3 (active)
COc1cc2ncnc(Nc3ccc(F)c(Cl)c3)c2cc1OCCCN1CCOCC1 [Gefitinib (Iressa)]			95.3	92.8
CNC(=O)c1cc(Oc2ccc(NC(=O)Nc3ccc(Cl)c(C(F)(F)F)c3)c(F)c2)ccn1 [Regorafenib (BAY 73-4506)]			95.1	99.1
Cn1cnc(-c2cc3nccc(Oc4ccc(NC(=S)NC(=O)Cc5ccccc5)cc4F)c3s2)c1			90.2	93.5
NC(=O)Nc1cc(-c2cccc(F)c2)sc1C(=O)N[C@H]1CCCNC1			116	92.3
C=CC(=O)Nc1cccc(Oc2nc(Nc3ccc(N4CCN(C)CC4)cc3OC)ncc2Cl)c1			91.9	97.3
Cn1c(=O)n(-c2ccc(C(C)(C)C#N)cc2)c2c3cc(-c4cnc5ccccc5c4)ccc3ncc21			96.8	104
N#C/C(=C\c1ccc(O)c(O)c1)C(N)=O			93.5	98
O=C(O)c1ccc2nc(-c3ccccc3)c(-c3ccccc3)nc2c1			98.6	95.2
COC(=O)c1ccc2c(C(=Nc3ccc(N(C)C(=O)CN4CCN(C)CC4)cc3)c3ccccc3)c(O)[nH]c2c1 [BIBF1120 (Vargatef)]			96	108
O=c1c(O)c(-c2ccc(O)c(O)c2)oc2cc(O)cc(O)c12 [Quercetin·2H2O]			102	95.8
CN(C)CCCn1cc(C2=C(c3c[nH]c4ccccc34)C(=O)NC2=O)c2ccccc21			92.7	115
Cn1cc(-c2ccc3nnc(C(F)(F)c4ccc5ncccc5c4)n3n2)cn1			98.2	118

Structure (SMILES)	gametocyte viability ([1]; concentration: 1 µM)	gametocyte viability ([1]; concentration: 10 µM)	gametocyte viability ([2]; concentration: 1 µM)	gametocyte viability ([2]; concentration: 10 µM)
c1cncc(CN2CCC(n3ncc4c(N5CCOCC5)nc(-c5ccc6[nH]ccc6c5)nc43)CC2)c1			95.7	103
CN(C)Cc1cccc(N=C(c2ccccc2)c2c(O)[nH]c3cc(C(=O)N(C)C)ccc23)c1			116	121
O=c1cc(-c2ccc(O)cc2)oc2cc(O)cc(O)c12 [Apigenin]			101	65.3
CNC(=O)c1cc(Oc2ccc(NC(=O)Nc3ccc(Cl)c(C(F)(F)F)c3)cc2)ccn1 [Sorafenib (Nexavar)]			114	115
Cc1cc(=O)c2c(O)c3c(O)cc(O)c4c5c(O)cc(O)c6c(O)c7c(=O)cc(C)c8c1c2c(c34)c(c65)c78 [Hypericin]			103	100
C[C@@H]1CCN(C(=O)CC#N)C[C@@H]1N(C)c1ncnc2[nH]ccc12			107	110
COc1ccc(S(=O)(=O)N(CCO)c2ccccc2CN(C)CC=Cc2ccc(Cl)cc2)cc1			112	102
CN1CC[C@H](c2c(O)cc(O)c3c(=O)cc(-c4ccccc4Cl)oc23)[C@H](O)C1 [Flavopiridol hydrochloride]			106	111
Cc1ccc(NC(=O)c2cccc(N(C)C)c2)cc1NC(=O)c1ccc(O)cc1			95.9	95.6
CCC[C@H](NC(=O)/C(C#N)=C/c1cccc(Br)n1)c1ccccc1			114	106
Cc1cnc(Nc2ccc(N3CCN(C)CC3)cc2)nc1Nc1cccc(S(=O)(=O)NC(C)(C)C)c1			91.9	66.6
COc1cc(N2CCC(N3CCN(C)CC3)CC2)ccc1Nc1ncc(Cl)c(Nc2ccccc2S(=O)(=O)C(C)C)n1			73.9	41.9 (active)
Nc1ncnc2c1c(-c1cnc3[nH]ccc3c1)nn2C1CCCC1			101	116
CN(C)Cc1cccc(N=C(c2ccccc2)c2c(O)[nH]c3cc(C(N)=O)ccc23)c1			109	122
NC(N)=NCCNS(=O)(=O)c1cccc2cnccc12			107	107
CN(C)C/C=C/C(=O)Nc1cc2c(Nc3ccc(F)c(Cl)c3)ncnc2cc1O[C@H]1CCOC1 [Afatinib (BIBW2992)]			92	93.5
CN(C)c1ccc(-c2nc3ncc(Cl)c(N4CCN(CC(=O)Nc5nccs5)CC4)c3[nH]2)cc1			82.4	101
Fc1cc(-c2cccc3ncc(-c4cnn(C5CCNCC5)c4)nc23)cc(F)c1CN1CCOCC1			107	80
OCCn1cc(-c2cnc3nnn(Cc4ccc5ncccc5c4)c3n2)cn1			93.3	98.6
C=CC(=O)Nc1cccc(Sc2nc(Nc3ccc(N4CCN(C)CC4)cc3)ncc2Cl)c1			87.2	72.7
N#Cc1c(O)c2c(-c3ccc(-c4ccccc4O)cc3)csc2[nH]c1=O			97.7	105

Reference: the supplement of paper PMC12297408
